Molecular target: RUNX1 (UniProt Q01196)
Experiment: RUNX1 binding intensity (PBM fluorescence) in presence of ETS1, normalised to RUNX1-only experiment (arbitrary fluorescence units); higher = stronger binding
Settings: RUNX1 concentration 2 nM; ETS1 concentration 25 nM
Method: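 Cooperative gcPBM on 36-bp genomic probes with neighbouring ETS1 and RUNX1 sites. Recombinant human RUNX1 (2 nM) was incubated alone or with ETS1 (25 nM) and detected with anti-RUNX1 antibody plus Alexa488 secondary. Values are medians over 4 replicate spots; the RUNX1+ETS1 data were normalised to the RUNX1-only data. The probes sit in constant array flanks that are not printed.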
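Note: Full-length recombinant human ETS1 or RUNX1 bound to double-stranded 36-bp genomic probes on microarrays, detected by protein-specific primary antibody and Alexa488 secondary, spot fluorescence as median of four replicate spots.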

Chain of RUNX1 (Q01196 whole entry): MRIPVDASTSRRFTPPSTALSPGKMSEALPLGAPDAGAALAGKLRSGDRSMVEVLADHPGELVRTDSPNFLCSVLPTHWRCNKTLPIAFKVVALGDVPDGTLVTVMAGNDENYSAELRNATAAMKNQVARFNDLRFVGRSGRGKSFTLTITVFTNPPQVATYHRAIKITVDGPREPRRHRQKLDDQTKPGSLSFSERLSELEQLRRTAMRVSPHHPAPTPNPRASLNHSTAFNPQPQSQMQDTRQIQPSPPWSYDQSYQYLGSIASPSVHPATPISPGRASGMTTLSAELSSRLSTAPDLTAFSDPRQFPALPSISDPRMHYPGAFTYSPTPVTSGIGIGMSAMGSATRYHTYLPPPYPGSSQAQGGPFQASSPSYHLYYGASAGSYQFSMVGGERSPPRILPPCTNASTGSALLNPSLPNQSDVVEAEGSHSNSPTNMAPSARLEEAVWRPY

Sequence	RUNX1 binding intensity
ACTGCACGGCTGGGAGGATGTGGTCACACACGCCAC	1350
ACCGGATGCCGGGGCACCGCCAGATGTGGCCACGAG	941
CCGCCACCGGAAGCGCCCTCCTAATCCCCGCAGCGC	1920
GCGGGAAAAGGGAAGTTTGCGGGAGGTCAAATCCAC	968
TCCCCGGCAGCTTCCTCGCCCCGACCGCAGTGTTCC	1570
GAGTTCTCCGCTTCCTTGCGGCCGGCGGGATTAGCC	1030
GCTTCTTCAGCCACATCCTGACCACAGCCCAGATTC	5070
CATGGTTGTTATTTCCTCACCACAATATGTGACATT	1300
TCTAGTAAAAGAGGAAGTTCTTAACCACATTTCCAT	1620
CCTGCCTGAGGCAGGAAGCCGCAGCTGAGGGACGGC	1280
GCTGCCGGAAAAGGCGCCGAGGTAACCGCCTCACTT	1020
AGGTTCGTGGCAGGAAAGTTTGTGGCAGCAAAGCCT	1100
AGGTCTCCGGAAGTGGGTCTGCGGCGCGCGGGATGC	3290
TCAGGGGTGGGAGGAAGTGGTTAGGATCAGCCTGGG	2680
CCGCGCACCCGGAACTACCTCCCGACCCGCATCCCC	1440
TCCCCCACTTCCTGGCAGCAGCAGTGTGGTGAGGAG	2160
CTGCTGCCGCGAACAGGAAACCACTACAATCAGGAG	1100
TTTATCATGAATGCAGGATGTGGGCAAACTCGCATC	1060
ACCTCTCTCACTTCCTACCAGAGAACCACAGCCAAG	2150
GCTCCCTGGACAGGATGTGGTGCCGAGTAAACAGCT	1410

Sequence	RUNX1 binding intensity
ATTTTAGCATTTTCCTGCTCGGAGACCACATGTTTG	1220
GGCGGGGCATCCGGCAGCACCGCCTGCGGGCGCCCG	1070
TGGTTAGGGAGAGGGGGATGTGGTTAGGGTGAGGGA	1140
GTTTGAAGGGAAGTGGGTGTTGACCTGCGGGCAACT	969
ACTACAACTTCCGACTTGCATCACTGCGGTGGCGCT	1830
GAGGACTTCCGGGTGCGTGTGATATCTGCGGGCCCG	2110
TCATATCCGGCAGGAATGGGTTTTGTGGCTTTGTGC	3620
GAGCGGAAACCCGAGAGTCAGTTCAACCACAGCCAC	1010
AGCGGCCGAAGGAAGTGACGTTTGCGGCAGTAAGGC	1300
TGACATGGCTTCCGCCTTGGGCTTTGTGGTCTCCCA	1760
TGGGGCTAGGCTTCCGGGGCTCTGCGGTCCTCGGCC	1180
TGGTTTCCGGGCTGGGGTTAGAATAGGCCACAAGGT	1740
GGGCATGGTGGCTTCCGACCGCGGGGACCCCGAGAG	956
GTTGTCTTCTTCCTGAGTAAACCGCAGTGCAGAGAA	6380
TGCAGCCTATTTCCTCTAACCCGCAGATCCACTATG	2250
GCCAAGGCCTTCCGCCGAGTTGGTTTTTGGGTTGTT	952
GGTGCCTGGGGAGGATGTGGGCTGACTGGGAGGGGT	974
GCCGCCGTTTCCTGATTGGTTGTGGGTGGCTACCTC	1660
GGCTTCCGCCTGCCGAGCGGCCCCGGACCGCAGGCC	1980
TCTAACGCTGAAGGAGGATGTGGTTTCCTATTGGAC	2110

— the supplement of paper PMC10681739
